Screening results from PubChem BioAssay.
Shown is part of a subset that was picked to be rich in hits.
ST2 IL33 inh: inhibitors of human ST2 (IL1RL1) binding to IL-33, primary screen, biochemical, AlphaLISA; AlphaLISA ST2-Fc/biotin-IL-33 interaction, 1 h; Interleukin-1 receptor-like 1 (Homo sapiens), Q01638; inhibition, % for hits at 17 µM; 78,000 tested, 2.3% active; in the data active = inhibition above about 30%
Target sequence (Q01638 whole entry, looked up): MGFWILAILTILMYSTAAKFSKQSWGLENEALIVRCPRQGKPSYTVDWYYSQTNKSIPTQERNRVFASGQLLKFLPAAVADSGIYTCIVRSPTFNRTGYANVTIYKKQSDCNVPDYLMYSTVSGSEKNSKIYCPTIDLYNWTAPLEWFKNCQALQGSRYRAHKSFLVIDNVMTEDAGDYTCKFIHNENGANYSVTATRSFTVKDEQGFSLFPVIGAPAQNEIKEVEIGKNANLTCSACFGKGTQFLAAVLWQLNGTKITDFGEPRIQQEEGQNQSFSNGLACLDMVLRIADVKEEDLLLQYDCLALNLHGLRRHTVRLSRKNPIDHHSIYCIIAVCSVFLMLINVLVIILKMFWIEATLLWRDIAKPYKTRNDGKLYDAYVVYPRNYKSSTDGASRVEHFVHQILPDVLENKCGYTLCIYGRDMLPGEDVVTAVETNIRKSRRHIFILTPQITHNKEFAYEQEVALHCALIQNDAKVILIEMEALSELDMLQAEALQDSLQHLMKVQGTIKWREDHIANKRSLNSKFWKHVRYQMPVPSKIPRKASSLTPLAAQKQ
A number is an active result; 0 = inactive; ! = a repeat was not active.

SMILES	ST2 IL33 inh
COc1ccc(N2CCN(c3ccc([N+](=O)[O-])c4cccnc34)CC2)c([N+](=O)[O-])c1	55%
CC(=O)c1ccn(CC(=O)Nc2ccnn2CC2CCCCC2)n1	0
CCC(NC1CCN(c2ccc(C(=O)NC3CCCC3)cc2)CC1)c1nc2ccc(C)cc2[nH]1 (stereo not drawn)	0
CC(C)c1ccc2c(c1)CCC1[C@](C)(C(=O)O)CCC[C@]21C (stereo partly drawn)	0
COc1ccc(S(=O)(=O)Nc2cc(C)ccc2C)cc1	0
O=C1N(Cc2cccnc2)C(=O)C2(CCN(Cc3ccccc3Cl)CC2)N1CCc1ccccc1	0
COc1cc(NC(=O)C(C)(C)Oc2ccc(Cl)cc2)c(OC)cc1Cl	0
Cc1cc(C)c(S(=O)(=O)N=C2C=C(Br)C(=O)c3ccccc32)cc1C	35%
O=C(Nc1cccc(-c2nc3ccccc3[nH]2)c1)c1cccnc1	0
O=C1CC(Nc2ccccc2)C(=O)N1c1ccc(Br)cc1 (stereo not drawn)	0
COc1cccc(/C=C2/C(=O)NN(c3ccccc3)C2=O)c1OC	0
COc1cc(NCCNC(=O)c2ccncc2)ncn1	0
CCOc1cc(C2Nc3ccccc3NC3=C2C(=O)CC(c2ccccc2)C3)ccc1OC(C)=O (stereo not drawn)	0
C=CCn1c(CCNC(=O)COc2ccccc2)nc2ccccc21	0
COc1cc(OC)cc(C(=O)N2CCN=C2SCc2cccc(Cl)c2)c1	0
CCN(C)c1ccc(/C=C2/C(=O)NN(c3cccc(Br)c3)C2=O)cc1	39%
COc1cc(/C=C(\C#N)c2nc3ccc(C)cc3[nH]2)cc(OC)c1O	34%
COc1ccccc1/C=C/C1=NC(=C\c2ccc(C)cc2)/C(=O)O1	38%
Cc1ccc(NC(=O)c2ccc(C)c(S(=O)(=O)Nc3ccccn3)c2)cc1	0
O=C1N=c2ccc(F)cc2=C1c1sc(Nc2ccc(F)cc2)nc1O	48.0%
COc1ccc(-c2cc(C(F)(F)F)nc(NCc3ccccc3)n2)cc1OC	0
CC(Nc1ncnc2ccc(Br)cc12)c1ccccc1 (stereo not drawn)	0
CC(C)C[C@@H]1N[C@H](C(=O)N2CCCCC2)Cc2cn(Cc3nccn3C)c3cccc1c23	0
O=C(c1cccc2c1NC(c1ccc(Cl)cc1Cl)C1CC=CC21)N1CCCC1 (stereo not drawn)	0
COc1ccc(OCCn2c(=N)n(CC(C)C)c3ccccc32)cc1	0
SMILES	ST2 IL33 inh
O=C(Nc1ccc(F)cc1)Nc1ccccc1I	0
COc1ccc(NC(=O)N[C@H]2C[C@H]3C(=O)N[C@H](Cc4ccccc4)C(=O)N3C2)cc1	0
COc1ccc(C=C2c3cc([N+](=O)[O-])cc([N+](=O)[O-])c3-c3c2cc([N+](=O)[O-])cc3[N+](=O)[O-])cc1	51%
CC(=O)Nc1ccc2nc(CN3CCN(Cc4ccccc4C)C(CCO)C3)ccc2c1 (stereo not drawn)	0
CC(C)CNC(=O)c1cc(-c2ccc(Cl)c(Cl)c2)on1	0
Cc1nnc(Nc2ccc(F)cc2)[nH]c1=O	0
COCCNC(=O)C[C@@H]1O[C@H](CNS(=O)(=O)c2ccc(Cl)cc2)[C@@H](O)[C@H]1O	0
CN1CCc2[nH]c3c(Cl)cccc3c2C1	0
COc1ccc(Nc2cc(C)nc(N3CCN(S(=O)(=O)c4ccc(C)cc4C)CC3)n2)cc1	0
O=[N+]([O-])c1ccc(-c2cn3cc(Br)ccc3n2)cc1	31%
CCOc1ccc(NC2=CC(=NS(=O)(=O)c3ccc(OCC)cc3)c3ccccc3C2=O)cc1	93.0%
C=CCn1c(SCC(=O)NCCc2ccccc2)nc2sc3c(c2c1=O)CCC3	0
O=C(CN(Cc1ccc(Cl)cc1)S(=O)(=O)c1ccccc1)NCc1ccccn1	0
NC1=Nc2ccccc2CCC1	0
CCN1C(=O)/C(=C2\SC(N)=NC2=O)c2cc(Br)ccc21	0
O=C(NCc1ccc2c(c1)OCO2)[C@H](CSCc1ccccc1)N1Cc2ccccc2C1=O	0
COc1ccc(S(=O)(=O)Nc2ccc(OC)cc2[N+](=O)[O-])cc1	0
Cc1ccc(-c2noc(CCC(=O)NCC3(c4ccccc4)CCCC3)n2)cc1	0
O=C(O)c1ccc(S(=O)(=O)c2ccc3c(c2)C(=O)N(c2nccs2)C3=O)cc1	0
O=C(Cn1c2ccccc2c(=O)c2ccccc21)Nc1ccccc1Br	0
CCCC1=NN(C(=O)c2ccccc2Br)C(O)(C(F)(F)F)C1 (stereo not drawn)	0
O=C(CCC(=O)N1CCNC(=O)C1c1cccc(F)c1)NC1CCCC1 (stereo not drawn)	0
O=C1CC(Nc2ccc(Br)cc2)C(=O)N1c1cccc(Cl)c1 (stereo not drawn)	32%
N#CSC(C#N)Cc1ccccc1 (stereo not drawn)	33%
CC(C)c1cc(CNC(=O)CSCc2ccccc2Cl)no1	0
SMILES	ST2 IL33 inh
Cc1nc(C(=O)NC(C)c2ncn[nH]2)cs1 (stereo not drawn)	0
CC1CCCC(NC(=O)CSc2cc(=O)n(C)c3cc(Cl)ccc23)C1C (stereo not drawn)	0
Cc1nc(SCC(=O)Nc2nc(-c3ccc(Br)cc3)cs2)n[nH]1	0
N#Cc1cc2c(=O)n3ccccc3nc2n(Cc2ccccc2)c1=N	0
Cc1ccc(Nc2nc(-c3ccc([N+](=O)[O-])cc3)cs2)cc1C	33%
CC(C)c1nnc(NC(=O)c2cc(Cl)cc(Cl)c2)s1	0
C=CC(C)(CCC1(C)C(C)CC(OC2OC(C)C(O)C(O)C2OC2OC(C)C(O)C(O)C2O)C2(C)C(C)=CCCC12)OC1OC(C)C(O)C(OC2OC(C)C(O)C(O)C2O)C1OC1OC(C)C(O)C(O)C1O (stereo not drawn)	0
C=CCOc1ccc(/C=C2\C(=O)N(c3ccc(Cl)c(C(=O)O)c3)N=C2C)cc1OC	0
Cc1cc(C)n(CCC(=O)NCCNC(=O)c2ccccc2Cl)c(=O)n1	0
c1ccc(-c2cc(-c3ccccc3)n3nnnc3n2)cc1	0
O=C(NCc1cccs1)c1cc(-c2ccc(Cl)s2)nc2ccccc12	30%!
COc1ccc(C)cc1NS(=O)(=O)c1ccc(OC)c(OC)c1	0
c1cnc(-c2cc(NC3CCNCC3)nc3[nH]ccc23)cn1	33%
CC1N=C2c3ccccc3N=C(SCc3ccccc3Cl)N2C1=O (stereo not drawn)	0
O=S(=O)(c1cccc(S(=O)(=O)N2CCOCC2)c1)c1ccc(Cl)c(Cl)c1	0
COc1ccc2nc(N=C(N)NC(=O)Nc3ccccc3)nc(C)c2c1	0
CC(C)Oc1ccc(C(=O)Nc2cccc(-c3nc4ncccc4o3)c2)cc1	0
N#Cc1cc2c(=O)n3ccccc3nc2n(CCCn2ccnc2)c1=N	31.0%
COc1ccc(CN2C(=S)N(c3ccc(OC)cc3)[C@H]3[C@@H]2[C@H]2OC(=O)[C@@H]3C[C@H]2O)cc1	0
COc1ccccc1/C=C/C1=NC(=C\c2ccc([N+](=O)[O-])cc2)/C(=O)O1	0
CCOC(=O)CSC1=C(C#N)C(c2ccc(F)cc2)CC(=O)N1 (stereo not drawn)	0
CCNc1nc(N2CCCC2)nc(N2CCC(Cc3ccccc3)CC2)n1	57%
COc1ccc(CN2CCC[C@H]2c2nc(-c3ccc(OC)nc3)no2)c(O)c1	0
Cc1ccc(S(=O)(=O)N2CCN(c3ccc([N+](=O)[O-])c(N4CCOCC4)c3)CC2)cc1	0
CN1CCC2(CC1)CCN(S(=O)(=O)c1cc3ccccc3o1)C2	0
SMILES	ST2 IL33 inh
O=C1CCCN1c1ccccc1O	0
CC(C)c1cc(C(=O)N2CCn3cccc3C2c2ccccn2)n(C)n1 (stereo not drawn)	0
Cc1nonc1C(=O)N1CCCC(CCC(=O)N2CCN(Cc3ccccc3)CC2)C1 (stereo not drawn)	0
Cc1cc(C)c(C(=O)c2ccc(C(=O)N3CCOCC3)cc2)c(C)c1	0
Cc1ccc(CN2CCC(CNC(=O)C3(N)CCCC3)C2)cc1C (stereo not drawn)	0
COc1ccc(O)c(C(=O)CC(=O)c2ccccc2)c1	32%
Cc1ccc(C(C)C)c(OCC(=O)Nc2cccc(C)c2C)c1	0
COc1cccc(C2CC(c3cccs3)=NN2C(=O)CSC2CCCCC2)c1OC (stereo not drawn)	44%
CCOC(=O)C1CCCN(C(=O)c2cn(CCOC)c(=O)c3c2c2ccccc2n3C)C1 (stereo not drawn)	0
